Results filed as inconclusive are left out. Calls of active or inactive are those of the source. Unless noted, calls follow the shape of the full dose curve.
Assays:
[1] = Nuclear factor erythroid 2-related factor 2/antioxidant responsive element (Nrf2/ARE) small molecule agonists: qHTS cell viability counter screen in human keratinocytes (AID 1919968; active = well fitted curve in the direction sought with a large enough effect in the repeat runs; an effect the other way counts as inactive or inconclusive; also: nearly all actives have a fitted effect of over 55% in size)
In short: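 CellTiter-Fluor fluorescence, read 1 h after reagent, gave viability in the same wells as the ARE-luciferase assay. KeratinoSens cells (1,500/well) had 23 h compound exposure at 37 C/5% CO2 following 5 h plating.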

[2] = Nuclear factor erythroid 2-related factor 2/antioxidant responsive element (Nrf2/ARE) small molecule agonists: luciferase reporter gene qHTS assay in human keratinocytes (AID 1919969); also: nearly all actives have a fitted effect of over 35% in size
[3] = biological target: Gonadotropin-releasing hormone receptor (Homo sapiens) (UniProt P30968); test: Human gonadotropin-releasing hormone receptor (GnRHR) small molecule agonists, calcium flux assay in GnRHR-HEK293 cells (AID 1920063); also: nearly all actives have a fitted effect of over 35% in size
Gonadotropin-releasing hormone receptor (Homo sapiens), sequence (P30968 whole entry, looked up): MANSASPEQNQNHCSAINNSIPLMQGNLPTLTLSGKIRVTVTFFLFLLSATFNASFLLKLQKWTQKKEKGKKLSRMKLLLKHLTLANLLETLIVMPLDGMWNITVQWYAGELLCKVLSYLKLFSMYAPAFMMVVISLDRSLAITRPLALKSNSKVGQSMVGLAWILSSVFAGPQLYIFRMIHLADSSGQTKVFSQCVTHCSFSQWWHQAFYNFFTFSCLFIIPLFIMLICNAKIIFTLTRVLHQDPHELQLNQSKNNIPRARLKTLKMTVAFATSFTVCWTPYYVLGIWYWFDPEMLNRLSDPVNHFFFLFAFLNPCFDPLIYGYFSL
In short: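 Agonist mode: compounds at 15 concentrations, in triplicate, went onto calcium dye-loaded GnRHR-HEK293 cells. Intracellular calcium was then followed as 480/540 nm fluorescence at 1 s intervals over 3 min.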

[4] = biological target: KiSS-1 receptor (Homo sapiens) (UniProt Q969F8); test: Human kisspeptin (KISS1R) small molecule agonists, calcium flux assay in KISS1R-HEK293 cells (AID 1920064; active = well fitted curve in the direction sought with a large enough effect in the repeat runs; an effect the other way counts as inactive or inconclusive)
KiSS-1 receptor (Homo sapiens), sequence (Q969F8 whole entry, looked up): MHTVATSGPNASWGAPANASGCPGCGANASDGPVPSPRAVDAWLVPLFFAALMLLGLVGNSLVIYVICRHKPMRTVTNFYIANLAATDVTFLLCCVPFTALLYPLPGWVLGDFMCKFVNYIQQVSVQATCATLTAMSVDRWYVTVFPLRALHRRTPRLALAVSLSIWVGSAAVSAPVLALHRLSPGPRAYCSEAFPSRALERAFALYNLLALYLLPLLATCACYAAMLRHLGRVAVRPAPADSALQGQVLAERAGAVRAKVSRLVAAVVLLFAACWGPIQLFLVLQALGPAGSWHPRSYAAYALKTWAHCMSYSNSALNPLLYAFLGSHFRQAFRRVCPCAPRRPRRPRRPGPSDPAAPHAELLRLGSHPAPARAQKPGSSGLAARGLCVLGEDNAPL
In short: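 Agonist mode: intracellular calcium rise tracked at 1 s intervals over 3 min (480/540 nm) immediately after compound addition to dye-loaded KISS1R-HEK293 stable cells. Each compound tested at 15 concentrations in triplicate.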

[5] = G protein-coupled receptor (GPCR) small molecule agonists, calcium flux assay: HEK293 wild type cell line counter screen (AID 1920065)
In short: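 Calcium flux counter screen: compound added in agonist mode at 15 concentrations in triplicate to dye-loaded parental HEK293 cells. Fluorescence (480/540) read kinetically for 3 min; ATP served as positive control.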

[6] = p53 small molecule agonists, cell-based qHTS assay with human liver microsomes (AID 1963577);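 also: p53 response element beta-lactamase reporter cells with liver microsomes plus NADPH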
In short: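 In this qHTS, p53 response-element beta-lactamase cells receive test compound together with a microsome/NADPH activating system (0.5 mg/mL final each) and are incubated 16 h at 37 C before LiveBLAzer fluorescence detection.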

[7] = p53 small molecule agonists, cell-based qHTS assay with rat liver microsomes (AID 1963578)
In short: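 Agonist mode in p53RE-bla reporter cells, with compounds co-incubated 16 h at 37 C alongside 0.5 mg/mL rat liver microsomes and 0.5 mg/mL NADPH (final), followed by a 2 h LiveBLAzer detection step.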

[8] = p53 small molecule agonists, cell-based qHTS assay with human liver microsomes: qHTS cell viability counter screen (AID 1963579); also: nearly all actives have a fitted effect of over 45% in size
In short: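 Metabolically activated exposure: compounds, human liver microsomes and NADPH (0.5 mg/mL final apiece) were added to p53RE-bla cells seeded 5 h earlier, left 16 h at 37 C, and then assessed for viability by CellTiter-Glo luminescence.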

[9] = p53 small molecule agonists, cell-based qHTS assay with rat liver microsomes: qHTS cell viability counter screen (AID 1963580); also: nearly all actives have a fitted effect of over 45% in size
In short: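 Rat liver microsome (0.5 mg/mL final) and NADPH (0.5 mg/mL final) co-incubation with compounds for 16 h at 37 C on HCT-116 p53RE-bla cells; cytotoxicity taken from intracellular ATP luminescence.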

[10] = p53 small molecule agonists, cell-based qHTS assay: qHTS cell viability counter screen (AID 1963581); also: nearly all actives have a fitted effect of over 45% in size
In short: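 Counter screen read by CellTiter-Glo luminescence (ATP content, 30 min at room temperature), run in the same wells as the beta-lactamase reporter read. HCT-116 p53RE-bla cells saw compounds for 16 h at 37 C.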

[11] = p53 small molecule agonists, cell-based qHTS assay (AID 1963582; active = well fitted activation curve with a large enough effect in the signal ratio in the repeat runs, not every such curve was filed as active; the % refers to the signal ratio)
In short: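 Read-out is beta-lactamase FRET fluorescence after 2 h at room temperature with LiveBLAzer B/G substrate. p53 response element-bla cells were treated 16 h at 37 C with compounds in DMSO, added 5 h after seeding.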

[12] = biological target: 5-hydroxytryptamine receptor 2A (Homo sapiens) (UniProt P28223); test: 5-hydroxytryptamine receptor 2A (HTR2A) small molecule antagonists, cell-based qHTS assay (AID 1963586); also: nearly all actives have a fitted effect of over 45% in size
5-hydroxytryptamine receptor 2A (Homo sapiens), sequence (P28223 whole entry, looked up): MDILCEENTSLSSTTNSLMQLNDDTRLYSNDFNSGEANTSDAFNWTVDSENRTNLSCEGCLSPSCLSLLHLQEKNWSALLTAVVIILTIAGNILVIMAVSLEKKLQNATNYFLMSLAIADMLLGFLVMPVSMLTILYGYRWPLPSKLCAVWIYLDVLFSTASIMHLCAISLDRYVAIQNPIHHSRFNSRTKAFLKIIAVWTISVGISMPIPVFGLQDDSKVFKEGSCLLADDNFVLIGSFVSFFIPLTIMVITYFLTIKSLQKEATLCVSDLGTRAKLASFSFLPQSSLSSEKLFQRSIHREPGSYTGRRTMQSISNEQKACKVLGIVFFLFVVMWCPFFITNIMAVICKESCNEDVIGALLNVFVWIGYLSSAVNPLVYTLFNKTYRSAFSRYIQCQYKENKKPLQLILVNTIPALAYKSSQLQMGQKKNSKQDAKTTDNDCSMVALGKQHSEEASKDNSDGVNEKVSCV
In short: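 CHO cells stably expressing human HTR2A were plated for 18 h at 37 C, then loaded with calcium dye for 1 h. Compounds were preincubated 5 min at room temperature before DOI (4 nM solution) was added. Kinetic fluorescence was read for 3 min.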

[13] = biological target: 5-hydroxytryptamine receptor 2A (Homo sapiens) (UniProt P28223); test: 5-hydroxytryptamine receptor 2A (HTR2A) small molecule agonists, cell-based qHTS assay (AID 1963587); also: nearly all actives have a fitted effect of over 30% in size
In short: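 Kinetic calcium-flux fluorescence (2 min, 1 sec intervals) after compound addition in agonist mode. HTR2A-CHO cells were cultured 18 h, then dye-loaded 1 h at 37 C.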

[14] = biological target: Muscarinic acetylcholine receptor M1 (Homo sapiens) (UniProt P11229); test: Cholinergic receptor muscarinic 1 (CHRM1) small molecule antagonists, cell-based qHTS assay (AID 1963588); also: nearly all actives have a fitted effect of over 40% in size
Muscarinic acetylcholine receptor M1 (Homo sapiens), sequence (P11229 whole entry, looked up): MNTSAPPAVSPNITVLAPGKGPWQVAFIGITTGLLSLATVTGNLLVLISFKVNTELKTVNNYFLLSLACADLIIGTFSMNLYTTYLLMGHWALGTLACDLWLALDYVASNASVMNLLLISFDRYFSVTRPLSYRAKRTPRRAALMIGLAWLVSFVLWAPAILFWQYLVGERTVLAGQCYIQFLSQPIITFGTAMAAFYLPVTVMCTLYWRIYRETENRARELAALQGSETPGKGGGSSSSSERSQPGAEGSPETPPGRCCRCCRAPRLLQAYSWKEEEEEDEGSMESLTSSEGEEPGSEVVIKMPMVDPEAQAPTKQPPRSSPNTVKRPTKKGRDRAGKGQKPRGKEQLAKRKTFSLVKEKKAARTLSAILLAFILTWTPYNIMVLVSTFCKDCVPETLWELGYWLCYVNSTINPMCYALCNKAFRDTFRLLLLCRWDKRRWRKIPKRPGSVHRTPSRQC
In short: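 Compounds were tested at 15 concentrations in three independent runs. Dye-loaded CHRM1-CHO cells were exposed 5 min at room temperature before stimulation by acetylcholine added at 50nM. Intracellular calcium was read kinetically on FDSS for 3 min.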

[15] = biological target: Muscarinic acetylcholine receptor M1 (Homo sapiens) (UniProt P11229); test: Cholinergic receptor muscarinic 1 (CHRM1) small molecule agonists, cell-based qHTS assay (AID 1963589); also: nearly all actives have a fitted effect of over 35% in size
In short: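 Agonist-mode calcium-flux screen: compounds at 15 concentrations, three independent runs, were pin-transferred onto dye-loaded human CHRM1-CHO cells. Fluorescence was then recorded kinetically every second over minutes.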

[16] = cAMP Responsive Elements (CRE) small molecule agonists, cell-based qHTS assay (AID 1963590)
In short: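 Agonist mode: compound added to CRE-bla HEK 293T cells (2,000/well, 18 h after plating) for 3 h at 37 C/5% CO2. Reporter activity detected via FRET beta-lactamase substrate, 2 h room-temperature loading.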

[17] = cAMP Responsive Elements (CRE) small molecule antagonists, cell-based qHTS assay (AID 1963591; active = well fitted inhibition curve with a large enough effect in the signal ratio in the repeat runs, not every such curve was filed as active; the % refers to the signal ratio)
In short: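 Antagonist mode: compounds are added alongside the adenylyl cyclase activator NKH477 (0.25 uM final) to CRE-bla HEK293T cells for 3 h. LiveBLAzer FRET substrate, 2 h at room temperature, reports bla expression.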

[18] = biological target: Beta-2 adrenergic receptor (Homo sapiens) (UniProt P07550); test: Adrenergic beta2 receptor (ADRB2) small molecule antagonists, cell-based qHTS assay (AID 1963592); also: series mostly up to about 92 µM; nearly all actives have a fitted effect of over 50% in size
Beta-2 adrenergic receptor (Homo sapiens), sequence (P07550 whole entry, looked up): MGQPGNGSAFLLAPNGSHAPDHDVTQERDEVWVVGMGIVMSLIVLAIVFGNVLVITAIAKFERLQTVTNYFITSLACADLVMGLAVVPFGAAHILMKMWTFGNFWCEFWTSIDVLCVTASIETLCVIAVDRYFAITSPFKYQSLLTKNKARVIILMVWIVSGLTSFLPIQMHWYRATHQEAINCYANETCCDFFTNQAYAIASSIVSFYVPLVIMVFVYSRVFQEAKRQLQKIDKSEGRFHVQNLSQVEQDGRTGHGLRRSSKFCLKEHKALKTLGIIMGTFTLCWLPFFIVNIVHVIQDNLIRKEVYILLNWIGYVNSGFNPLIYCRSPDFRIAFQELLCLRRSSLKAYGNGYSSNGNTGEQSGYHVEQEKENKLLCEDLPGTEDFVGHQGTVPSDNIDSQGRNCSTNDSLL
In short: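 Assay format: CHO-ADRB2 cells, 18-20hr seeding at 37C/5% CO2, then compound plus 1nM isoproterenol agonist mix for 0.5hr RT. Homogeneous time-resolved fluorescence cAMP detection after 1hr, expressed as 665/615 nm ratio.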

[19] = biological target: D(2) dopamine receptor (Homo sapiens) (UniProt P14416); test: Dopamine D2 receptor (DRD2) small molecule agonists, cell-based qHTS assay (AID 1963594); also: nearly all actives have a fitted effect of over 35% in size
D(2) dopamine receptor (Homo sapiens), sequence (P14416 whole entry, looked up): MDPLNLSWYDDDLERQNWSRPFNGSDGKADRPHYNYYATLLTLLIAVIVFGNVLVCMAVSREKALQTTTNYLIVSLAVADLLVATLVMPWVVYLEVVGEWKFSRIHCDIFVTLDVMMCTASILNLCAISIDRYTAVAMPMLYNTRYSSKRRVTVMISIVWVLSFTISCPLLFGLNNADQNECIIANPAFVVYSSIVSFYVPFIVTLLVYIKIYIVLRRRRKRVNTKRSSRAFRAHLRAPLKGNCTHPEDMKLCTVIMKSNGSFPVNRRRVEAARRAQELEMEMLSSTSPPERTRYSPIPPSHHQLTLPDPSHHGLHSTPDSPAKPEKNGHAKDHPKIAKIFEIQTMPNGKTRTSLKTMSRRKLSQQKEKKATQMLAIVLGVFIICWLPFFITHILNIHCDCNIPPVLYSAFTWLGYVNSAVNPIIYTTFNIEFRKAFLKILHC
In short: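 cAMP accumulation in DRD2-HEK293 cells measured by HTRF after 1 h detection; compounds added 10 min before NKH477 (200nM […]) forskolin-analogue stimulation, 30 min at room temperature, with Ro20-1724 present at 0.1 mM final.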

[20] = biological target: D(2) dopamine receptor (Homo sapiens) (UniProt P14416); test: Dopamine D2 receptor (DRD2) small molecule antagonists, cell-based qHTS assay (AID 1963595; active = well fitted inhibition curve with a large enough effect in the signal ratio in the repeat runs, with a control signal flat; the % refers to the signal ratio)
In short: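 HEK293 cells stably expressing DRD2, preincubated with 0.1 mM Ro20-1724 and compounds 10 min, were stimulated with 200 nM NKH477 plus 12 nM quinpirole for 30 min at room temperature; cAMP measured by HTRF (665/620 nm).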

Measured: Potency

CCCCCCOC(=O)C(C)CC (configuration not stated)
inactive: all assays above

OCC(CO)N[C@H]1C[C@](O)(CO)[C@@H](O)[C@H](O)[C@H]1O
inactive: all assays above

CCO[Si](C)(OCC)OCC
not listed: [19]
inactive: all other assays above

CC(C)(C)OC=O
inactive: all assays above

CC(C)CCCCOC(=O)c1ccccc1C(=O)OCCCCC(C)C
inactive: all assays above

[K+]
inactive: all assays above

CC(C)c1ccccc1O
inactive: all assays above

O=C(O)c1cc(C(=O)O)cc([N+](=O)[O-])c1
inactive: all assays above

CC(C)CCCO
inactive: all assays above

C=CCOC(=O)CCCCCCCC
inactive: all assays above

OCC(O)CN1CCN(c2ccccc2)CC1 (configuration not stated)
not listed: [19]
inactive: all other assays above

O=C(O)Cc1ccc(CCNS(=O)(=O)c2ccc(Cl)cc2)cc1
inactive: all assays above

ClC/C=C\CCl
not listed: [19]
inactive: all other assays above

Cc1ccc(C(=O)C(=O)O)cc1C
inactive: all assays above

CC(=O)c1cccc([N+](=O)[O-])c1
inactive: all assays above

Source: PubChem BioAssay (Tox21)
